Data as given in the supplement of paper PMC9262897, “Low-cost anti-mycobacterial drug discovery using engineered E. coli” (Nature Communications, 2022).
Where a name gives a salt, the structure may show the parent alone. ± gives the standard deviation of the averaged measurements.

system: E. coli TESEC Mtb Alr; assay: growth (OD600 after 10 h); higher = more growth (less inhibition); conditions: arabinose 100000 nM; compound 0.1 mM; raw OD600 reference: median of DMSO wells 0.201, cell-free background 0.041
Protocol: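 TESEC Mtb Alr E. coli, or the Alr+ wild-type control, in 384-well plates with Prestwick library compounds at 0.1 mM and 1% DMSO, across arabinose induction levels of 1E3 to 1E7 nM. Growth is read as OD600 after 10 h at 37 °C in triplicate biological replicates.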

Compound | growth
CN1CCc2cccc3c2[C@H]1Cc1ccc(O)c(O)c1-3 [R(-) Apomorphine hydrochloride hemihydrate] | 0.181 ± 0.019
CN1CCCN(C(c2ccccc2)c2ccc(Cl)cc2)CC1 (stereo not given) [Homochlorcyclizine dihydrochloride] | 0.09 ± 0.04
Cc1ncc(CO)c(CO)c1O [Pyridoxine hydrochloride] | 0.238 ± 0.034
O=C(NCC(O)CO)c1c(I)c(C(=O)NCC(O)CO)c(I)c(N(CCO)C(=O)CO)c1I (stereo not given) [Ioversol] | 0.208 ± 0.015
C[C@@H]1[C@H](O)[C@@H](C)/C=C/C=C/C=C/C=C/C=C/C=C/C=C/[C@H](O[C@@H]2O[C@H](C)[C@@H](O)[C@H](N)[C@@H]2O)C[C@@H]2O[C@](O)(C[C@@H](O)C[C@@H](O)[C@H](O)CC[C@@H](O)C[C@@H](O)CC(=O)O[C@H]1C)C[C@H](O)[C@H]2C(=O)O [Amphotericin B] | 0.345 ± 0.0081
C=Cc1c(C)c2cc3nc(cc4[nH]c(cc5nc(cc1[nH]2)C(C)=C5CCC(=O)O)c(CCC(=O)OC)c4C)[C@@]1(C)C3=CC=C(C(=O)OC)C1C(=O)OC.C=Cc1c(C)c2cc3nc(cc4[nH]c(cc5nc(cc1[nH]2)C(C)=C5CCC(=O)OC)c(CCC(=O)O)c4C)[C@@]1(C)C3=CC=C(C(=O)OC)C1C(=O)OC (stereo not given in full) [Verteporfin] | 0.443 ± 0.0078
CC(C)C[C@H](NC(=O)[C@@H](O)[C@H](N)Cc1ccccc1)C(=O)O [Ubenimex] | 0.215 ± 0.028
CC(COc1ccccc1)N(CCCl)Cc1ccccc1 (stereo not given) [Phenoxybenzamine hydrochloride] | 0.121 ± 0.0026
CN(C)CCCOc1nn(Cc2ccccc2)c2ccccc12 [Benzydamine hydrochloride] | 0.167 ± 0.0029
CC1CS(=O)(=O)CCN1/N=C/c1ccc([N+](=O)[O-])o1 (stereo not given) [Nifurtimox] | 0.0564 ± 0.0035
NCC[C@H](O)C(=O)N[C@@H]1C[C@H](N)[C@@H](O[C@H]2O[C@H](CN)[C@@H](O)[C@H](O)[C@H]2O)[C@H](O)[C@H]1O[C@H]1O[C@H](CO)[C@@H](O)[C@H](N)[C@H]1O [Amikacin hydrate] | 0.0425 ± 0.0009
Cc1cn([C@H]2C[C@H](N=[N+]=[N-])[C@@H](CO)O2)c(=O)[nH]c1=O [Zidovudine, AZT] | 0.0839 ± 0.0005
NC1CCN(c2nc3c(cc2F)c(=O)c(C(=O)O)cn3-c2ccc(F)cc2F)C1 (stereo not given) [Tosufloxacin hydrochloride] | 0.0552 ± 0.0018
CC[C@H](C)C(=O)O[C@H]1C[C@H](O)C=C2C=C[C@H](C)[C@H](CC[C@@H](O)C[C@@H](O)CC(=O)O)[C@H]21 [Pravastatin] | 0.222 ± 0.024
CC(NCCC(c1ccccc1)c1ccccc1)c1ccccc1 (stereo not given) [Fendiline hydrochloride] | 0.0416 ± 0.0018
CCN1CCCC(OC(=O)C(c2ccccc2)c2ccccc2)C1 (stereo not given) [Piperidolate hydrochloride] | 0.161 ± 0.01
COc1ccc(C(=O)NCc2ccc(OCCN(C)C)cc2)cc1OC [Itopride] | 0.229 ± 0.029
CCCCOc1ccc(C(=O)CCN2CCCCC2)cc1 [Dyclonine hydrochloride] | 0.183 ± 0.0081
CC(C)C(=O)c1c(C(C)C)nn2ccccc12 [Ibudilast] | 0.148 ± 0.0046
CC(O)(P(=O)(O)O)P(=O)(O)O [Etidronic acid, disodium salt] | 0.20943 ± 0.00012
Nc1ccc(O)c(C(=O)O)c1 [Mesalamine] | 0.2 ± 0.011
CC=CC1=C(C(=O)O)N2C(=O)[C@@H](NC(=O)[C@H](N)c3ccc(O)cc3)[C@H]2SC1 [Cefprozil] | 0.184 ± 0.0039
O=C(OCC(O)CO)c1ccccc1Nc1ccnc2cc(Cl)ccc12 (stereo not given) [Glafenine hydrochloride] | 0.187 ± 0.026
CC1Cc2ccccc2N1NC(=O)c1ccc(Cl)c(S(N)(=O)=O)c1 (stereo not given) [Indapamide] | 0.191 ± 0.015
CN(C)CCN1C(=O)c2ccccc2N(C)c2ccccc21 [Dibenzepine hydrochloride] | 0.185 ± 0.03
CO[C@@]1(NC(=O)Cc2cccs2)C(=O)N2C(C(=O)O)=C(COC(N)=O)CS[C@@H]21 [Cefoxitin sodium salt] | 0.0383 ± 0.0013
CCC1(c2ccccc2)NC(=O)N(C)C1=O (stereo not given) [Mephenytoin] | 0.201 ± 0.014
CCN(CC)CC#CCOC(=O)C(O)(c1ccccc1)C1CCCCC1 (stereo not given) [Oxybutynin chloride] | 0.131 ± 0.072
COC(=O)[C@H](c1ccccc1Cl)N1CCc2sccc2C1 [Clopidogrel] | 0.0991 ± 0.004
CN(C)CCOc1ccc(/C(=C(/CCCl)c2ccccc2)c2ccccc2)cc1 [Toremifene] | 0.0409 ± 0.00036
